Holding throughout (conditions): mESC; 2uM; 72 h treatment, harvest day 5
Compound in experiment [1]: Cc1ccc(C(=O)NCCCCCC(=O)Nc2ccccc2N)cc1
Description: fraction of edited reads among all mapped reads; higher = more Cas9 editing.

Compound in experiment [2]: Nc1cc(F)ccc1NC(=O)c1ccc(CNC(=O)/C=C/c2cccnc2)cc1 [Tucidinostat (Chidamide)]
The description is as above.

Compound in experiment [3]: Nc1nc2[nH]cc(CCc3ccc(C(=O)N[C@@H](CCC(=O)O)C(=O)O)cc3)c2c(=O)[nH]1 [Pemetrexed]
The experiment is described as above.

Compound in experiment [4]: Nc1ncnc2c1c(-c1cnc3[nH]ccc3c1)nn2C1CCCC1
The experiment is described as above.

Compound in experiment [5]: O=c1c(-c2ccc(O)cc2)coc2cc(O)cc(O)c12 [Genistein]
Described as above.

Compound in experiment [6]: S=c1nc[nH]c2nc[nH]c12 [6-Mercaptopurine (6-MP) Monohydrate]
The description is as above.

Compound in experiment [7]: CC(C)(C#N)c1ccc(N2C(=O)OCc3cnc4ccc(-c5cnc6ccccc6c5)cc4c32)cc1
Description: fraction of microhomology deletions among edited reads; higher = more MH deletions.

Compound in experiment [8]: CCCCOc1c(C(=O)c2c(F)cc(C)cc2F)c[nH]c2nncc1-2
The experiment is described as above.

Compound in experiment [9]: CNc1ccc([N+](=O)[O-])c(Nc2ccc3[nH]ncc3c2)n1
Described as above.

Compound in experiment [10]: Cc1cc(C)nc(SCC(=O)Nc2ncc(Cc3cccc4ccccc34)s2)n1
Put plainly: fraction of edited reads among all mapped reads; higher = more Cas9 editing.

Compound in experiment [11]: Cc1cccc(CC(=O)N2CCc3c2ccc(-c2cn(C)c4ncnc(N)c24)c3F)n1
The description is as above.

Compound in experiment [12]: NC(=O)c1ccc2nc(-c3ccc(Oc4ccc(Cl)cc4)cc3)[nH]c2c1 [Chk 2 inhibitor II (BML-277)]
The experiment is described as above.

Compound in experiment [13]: O=C(c1cccc(Cl)c1F)N1CCN(Cc2cccc(Nc3nccs3)n2)CC1
The description is as above.

Compound in experiment [14]: O=C1Cc2c([nH]c3ccc(Br)cc23)-c2ccccc2N1 [Kenpaullone]
The experiment is described as above.

Compound in experiment [15]: O=c1cc(N2CCOCC2)oc2c(-c3ccc4c(c3)OCCO4)csc12
Described as above.

Compound in experiment [16]: S=c1[nH]cnc2nc[nH]c12 [Mercaptopurine (6-MP)]
The description is as above.

Compound in experiment [17]: CC(=O)O/N=C1\C(=O)N(Cc2cc(Cl)ccc2Cl)c2ccc(Cl)cc21
Description: fraction of microhomology deletions among edited reads; higher = more MH deletions.

Compound in experiment [18]: CCN1CCN(CC(=O)Nc2ccc(-c3cccc4c(=O)cc(N5CCOCC5)oc34)c3sc4ccccc4c23)CC1
Described as above.

Compound in experiment [19]: CCc1c2c(nc3ccc(OC(=O)N4CCC(N5CCCCC5)CC4)cc13)-c1cc3c(c(=O)n1C2)COC(=O)[C@]3(O)CC [Irinotecan HCl Trihydrate]
Described as above.

Compound in experiment [20]: CCn1c(=O)c(-c2ccc(Cl)cc2Cl)cc2cnc(Nc3ccc(N4CCNCC4)c(F)c3)nc21
Described as above.

As to “46.0 TTAAGAGCAATGTTCACGCAACTTGAAATTATATCTGTGGTCTTCAAATTGTCTTTTGTCA”, the “fraction of edited reads among all mapped reads” value in [1] came out at 0.1; in [2] it was 0.0602; in [3], 0.136; in experiment [4], 0.105; in experiment [5] it was 0.116; in [6], 0.0652. The “fraction of microhomology deletions among edited reads” value in experiment [7] was 0.597; in [8] it was 0.422; in [9] it was 0.376.

“39.0 (DMSO control at this site: 1-bp insertion 0.328, MH deletion 0.371, edited 0.204) CTGCACAGTCACTTAGGATAGGAGAAGATGATGTATAGGGTTTAGTGGGAGATGTTGCAAG”: the “fraction of edited reads among all mapped reads” value in experiment [10] was found to be 0.3; in experiment [1], 0.189; in experiment [11] it was 0.29; in [12] it was 0.229; in experiment [2], 0.184; in [3], 0.177. Besides, the “fraction of edited reads among all mapped reads” value in experiment [4] came out at 0.196; in experiment [13], 0.141; in experiment [14] it was 0.328; in experiment [5] it was 0.231; in experiment [15], 0.121; in [16], 0.243. The “fraction of edited reads among all mapped reads” value in experiment [6] worked out at 0.167. Also, the “fraction of microhomology deletions among edited reads” value in [17] was 0.412; in experiment [7] it was 0.405; in experiment [8], 0.358; in experiment [18] it was 0.539; in experiment [19] it was 0.384; in [20], 0.367. Moreover, in [9], the “fraction of microhomology deletions among edited reads” value worked out at 0.332.

Regarding “18.0 (DMSO control at this site: 1-bp insertion 0.114, MH deletion 0.789, edited 0.094) GCGCAAGTGCATAAGTTTTTCTTAAGGCGTGCCTTTAAGGCGTGCCTTTGTCGGTCCTGGA”, the “fraction of edited reads among all mapped reads” value in [10] is 0.155; in experiment [1] it was 0.0986; in experiment [11] it was 0.121; in experiment [12] it was 0.106; in experiment [2] it was 0.0855; in [3], 0.0951. Besides, the “fraction of edited reads among all mapped reads” value in experiment [4] turned out to be 0.0956; in [13] it was 0.0736; in experiment [14], 0.162; in [5], 0.131; in experiment [15], 0.0717; in [16], 0.112. Also, the “fraction of edited reads among all mapped reads” value in experiment [6] was 0.0789. For the same target, the “fraction of microhomology deletions among edited reads” value in experiment [17] came out at 0.794; in [7], 0.798; in experiment [8], 0.787; in experiment [18], 0.866; in experiment [19], 0.789; in [20], 0.794. Also, the “fraction of microhomology deletions among edited reads” value in experiment [9] was 0.793.

Consider “19.0 (DMSO control at this site: 1-bp insertion 0.121, MH deletion 0.101, edited 0.057) TCTGCAGGGGTCGGAACCCGGGGGCTAGGGCTATCCCGGGGGCTAGGGCTATTAGCGAACC”, for which the “fraction of edited reads among all mapped reads” value turned out to be 0.112 in experiment [10]; 0.0637 in experiment [1]; 0.0933 in experiment [11]; 0.0726 in experiment [12]; 0.0662 in experiment [2]; 0.0698 in experiment [3]. In addition, the “fraction of edited reads among all mapped reads” value worked out at 0.0701 in experiment [4]; 0.0542 in [13]; 0.141 in experiment [14]; 0.0811 in [5]; 0.0353 in experiment [15]; 0.0901 in [16]. Further, the “fraction of edited reads among all mapped reads” value in experiment [6] came out at 0.0729. Also, the “fraction of microhomology deletions among edited reads” value in experiment [17] was found to be 0.203; in experiment [7], 0.175; in experiment [8], 0.215; in [18] it was 0.187; in experiment [19], 0.222; in experiment [20], 0.147. Besides, in experiment [9], the “fraction of microhomology deletions among edited reads” value was found to be 0.197.

Turning to “29.0 (DMSO control at this site: 1-bp insertion 0.084, MH deletion 0.745, edited 0.133) TTGATGAACTTCCTCTTCTTCTCATGTCTCCGGTCTCCGGTAGGCCACGTGCATGGCCACT”, the “fraction of edited reads among all mapped reads” value stood at 0.239 in experiment [10]; 0.147 in experiment [1]; 0.189 in experiment [11]; 0.165 in experiment [12]; 0.129 in experiment [2]; 0.13 in [3]. The “fraction of edited reads among all mapped reads” value in experiment [4] turned out to be 0.144; in experiment [13], 0.0932; in [14], 0.261; in experiment [5], 0.18; in [15], 0.0905; in experiment [16] it was 0.171. For the same target, the “fraction of edited reads among all mapped reads” value in experiment [6] was determined as 0.127. For the same target, the “fraction of microhomology deletions among edited reads” value worked out at 0.727 in [17]; 0.728 in experiment [7]; 0.734 in experiment [8]; 0.773 in experiment [18]; 0.719 in experiment [19]; 0.757 in [20]. In addition, the “fraction of microhomology deletions among edited reads” value in experiment [9] amounted to 0.738.

These data come from the supplement of paper PMC8387472.
